Consider nine compounds from PubChem BioAssay.

SMILES strings stand for the structures. Active and inactive are the calls of the source.

The test system of assay [1] is Human papillomavirus type 1a protein E7 (residues 44-93). Put plainly: HPV1a E7 fragment binders on microarrays, primary screen, biochemical, small-molecule microarray, residues 44-93, 635 nm fluorescence (AID 1108).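 Further: E7 fragment applied at 1 µg/mL in TBST for 1 h at 4 C; score combines spot fluorescence with its signal to noise ratio.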 To be noted: small-molecule microarray binding, fluorescence 635 nm; higher = more signal.
Assay [2] in a line: modulators of HCV replicon luciferase signal, primary screen, HCV replication inhibitor project, Huh7 cells, luciferase reporter (AID 1109).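 Further: huh7 hepatoma cells harbouring a luciferase neomycin HCV replicon reporter; luciferase luminescence as measure of HCV replicon replication; test concentration not given here.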 Particulars: 48 h, higher = more signal.
Assay [3] deals with Left-right determination factor 2 (Homo sapiens) (UniProt O00292). Put plainly: LEFTY2 binders on small-molecule microarrays, primary screen, biochemical, small-molecule microarray, 635 nm fluorescence scan (AID 1110). To be noted: LEFTY2 binding, higher = more signal.
Assay [4] has as its target Calmodulin-1 (Homo sapiens) (UniProt P0DP23). Briefly: CALM1 binders on microarrays, EGTA buffer, profiling panel, biochemical, small-molecule microarray, Cy5-labelled CALM1 (AID 1111).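 Further: labelled calmodulin applied in Tris saline Tween buffer holding calcium plus EGTA and DTT.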 Particulars: Cy5-CALM1 binding fluorescence, higher = more signal.
Assay [5] shares this target. Briefly: calcium-bound CALM1 binders on microarrays, profiling panel, artefact control for SMM control-protein annotation, biochemical, small-molecule microarray, Cy5-labelled CALM1, plus calcium (AID 1112).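 Further: score merges spot fluorescence with signal to noise from triplicate slides.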 To be noted: Cy5-CALM1 binding fluorescence, higher = more signal.
Assay [6] can be described thus: small-molecule microarray binders of probe aWnt5a, primary screen, biochemical, biotinylated probe, 635/667 nm fluorescence (AID 1113).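 Further: score merges 667 nm fluorescence intensity with signal-to-noise per printed feature.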 Particulars: higher = more signal.
The nature of assay [7]: small-molecule microarray binders of probe aShh, primary screen, biochemical, biotinylated probe, 635/667 nm fluorescence (AID 1114).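 Further: probe is biotin-labelled aShh protein from a stem cell growth factor screen; measures binding of labelled protein to compounds printed on the slide; score merges feature fluorescence at 667 nm with signal-to-noise.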 Particulars: higher = more signal.
A short description of assay [8]: small-molecule microarray binders of probe aNog, primary screen, biochemical, biotinylated probe, 635/667 nm fluorescence (AID 1115).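 Further: probe is biotinylated aNog protein used at 0.15 µg/mL for 1 h at 4 C; z-score combines 667 nm fluorescence of each spot with its signal to noise.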 To be noted: higher = more signal.
The target of assay [9] is Torsin-1A-interacting protein 1 (Homo sapiens) (UniProt Q5JTV8). Briefly: LAP1 binders from COS7 cell lysate, primary screen, small-molecule microarray, 635/667 nm fluorescence (AID 1116). Particulars: COS7-hLAP1 lysate binding, 635 nm fluorescence, higher = more signal.
The target in assay [10] is Alpha-bungarotoxin (Bungarus multicinctus) (UniProt P60615). Briefly: alpha-bungarotoxin binders on microarray, profiling panel, artefact control for SMM control protein annotation, biochemical, small-molecule microarray, Alexa647 label, 635/667 nm fluorescence (AID 1117). To be noted: alpha-BTX-A647 binding fluorescence, higher = more signal.
The target of assay [11] is Albumin (Bos taurus) (UniProt P02769). Briefly: bovine serum albumin binders on microarray, profiling panel, artefact control for SMM control protein annotation, biochemical, small-molecule microarray, Alexa647 label, 635/667 nm fluorescence (AID 1118).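 Further: score merges 667 nm emission intensity and signal-to-noise per printed compound spot.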 Particulars: BSA-A647 binding, fluorescence 635 nm, higher = more signal.
The nature of assay [12]: small-molecule microarray binders of probe aXIP, primary screen, biochemical, NeuroSMM set, 635/667 nm fluorescence (AID 1119).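 Further: probe is the protein aXip251-270 applied at 1 µg/mL to compound-printed slides; binding of probe to printed compounds measured as 667 nm fluorescence plus signal to noise.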 Particulars: higher = more signal, called active from +8 up or from −8 down.
Assay [13] is described as follows: small-molecule binders of probe aNOTCH3, primary screen, biochemical, small-molecule microarray, 635/667 nm fluorescence (AID 1120).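 Further: probe is a biotin-tagged antibody raised against NOTCH3 rather than NOTCH3 protein; score merges spot fluorescence near 667 nm with spot signal to noise.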 To be noted: higher = more signal.
The nature of assay [14]: small-molecule binders of probe aNOTCH2, primary screen, biochemical, small-molecule microarray, 635/667 nm fluorescence (AID 1121).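 Further: score merges feature fluorescence read at 667 nm with its signal to noise.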 To be noted: higher = more signal.
The target of assay [15] is Carbonic anhydrase 2 (Homo sapiens) (UniProt P00918). Briefly: CAII small-molecule binders, profiling panel, biochemical, small-molecule microarray, Alexa647-labelled CAII (AID 1122). To be noted: CAII-A647 binding fluorescence, higher = more signal.
Assay [16] in a line: COS7 lysate on small-molecule microarray, probe aHis, 635 nm (AID 1123).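 Further: z-score combines 667nm fluorescence intensity with signal-to-noise per printed compound spot.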 To be noted: COS7 cell lysate, fluorescence, higher = more signal.
Assay [17] is described as follows: compound binding in COS7 lysate, probe aLAP1, primary screen, cell lysate, small-molecule microarray (AID 1124).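 Further: lysate comes from COS7 cells expressing LAP1 and is applied at 0.3 µg/mL; score merges spot fluorescence near 667 nm with signal-to-noise over triplicate slides.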 Particulars: probe aLAP1, fluorescence, higher = more signal.
Assay [18] has as its system Sam68 (KHDRBS1). Briefly: Sam68 small-molecule binders, primary screen, biochemical, small-molecule microarray, 635 nm fluorescence (AID 1125).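 Further: score merges 667 nm channel intensity with signal to noise over triplicate slides.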 Particulars: small-molecule microarray binding, higher = more signal.
The test system of assay [19] is Chordin-like protein 2 (CHRDL2). Put plainly: CHRDL2 small-molecule binders, primary screen, biochemical, small-molecule microarray, 635 nm fluorescence (AID 1126).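 Further: printed compound slides probed with Chrdl2 protein at 4 µg/mL for 1 h at 4 C; score merges 667 nm emission intensity with signal to noise over three replicate slides.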 To be noted: small-molecule microarray binding, fluorescence 635 nm; higher = more signal.
Assay [20] has as its target Concanavalin-A (Canavalia ensiformis) (UniProt P02866). Put plainly: ConA small-molecule binders, primary screen, artefact control for SMM control protein annotation, biochemical, small-molecule microarray, Alexa647 label, 635 nm (AID 1127).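 Further: z combines 667 nm emission intensity with signal-to-noise across three replicate slides.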 Particulars: ConA-A647 binding fluorescence, higher = more signal.

Sequence of Albumin (Bos taurus) (P02769 whole entry, looked up): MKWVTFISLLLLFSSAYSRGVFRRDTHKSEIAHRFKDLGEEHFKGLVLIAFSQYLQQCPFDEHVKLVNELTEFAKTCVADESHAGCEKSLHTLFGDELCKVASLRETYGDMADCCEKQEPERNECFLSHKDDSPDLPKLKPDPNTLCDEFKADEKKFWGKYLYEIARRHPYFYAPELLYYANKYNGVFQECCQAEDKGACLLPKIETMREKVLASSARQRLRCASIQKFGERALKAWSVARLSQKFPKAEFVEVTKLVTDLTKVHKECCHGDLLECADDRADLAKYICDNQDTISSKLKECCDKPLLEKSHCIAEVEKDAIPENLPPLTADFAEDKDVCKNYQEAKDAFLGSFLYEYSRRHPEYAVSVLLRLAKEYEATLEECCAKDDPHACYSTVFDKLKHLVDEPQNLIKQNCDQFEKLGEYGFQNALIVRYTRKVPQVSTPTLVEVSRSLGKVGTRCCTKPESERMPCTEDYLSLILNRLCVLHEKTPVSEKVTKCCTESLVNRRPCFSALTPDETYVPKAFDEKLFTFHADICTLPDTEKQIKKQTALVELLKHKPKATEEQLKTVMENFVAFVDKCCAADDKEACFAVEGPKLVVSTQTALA
Sequence of Torsin-1A-interacting protein 1 (Homo sapiens) (Q5JTV8 whole entry, looked up): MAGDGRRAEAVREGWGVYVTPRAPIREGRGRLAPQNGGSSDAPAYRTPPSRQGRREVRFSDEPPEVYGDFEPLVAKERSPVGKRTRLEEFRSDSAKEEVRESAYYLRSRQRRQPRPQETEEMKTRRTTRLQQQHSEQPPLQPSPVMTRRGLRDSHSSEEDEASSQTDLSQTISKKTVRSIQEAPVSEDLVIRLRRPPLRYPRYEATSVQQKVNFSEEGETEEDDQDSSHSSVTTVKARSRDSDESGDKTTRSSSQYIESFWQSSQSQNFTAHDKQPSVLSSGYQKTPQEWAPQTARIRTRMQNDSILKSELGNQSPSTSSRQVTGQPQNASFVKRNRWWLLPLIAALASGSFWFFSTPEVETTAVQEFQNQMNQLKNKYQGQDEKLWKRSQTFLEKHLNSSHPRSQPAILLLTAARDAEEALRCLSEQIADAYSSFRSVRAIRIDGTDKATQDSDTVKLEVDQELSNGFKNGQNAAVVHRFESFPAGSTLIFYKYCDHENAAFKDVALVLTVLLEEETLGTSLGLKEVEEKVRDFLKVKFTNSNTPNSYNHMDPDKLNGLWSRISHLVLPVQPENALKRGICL
Sequence of Concanavalin-A (Canavalia ensiformis) (P02866 whole entry, looked up): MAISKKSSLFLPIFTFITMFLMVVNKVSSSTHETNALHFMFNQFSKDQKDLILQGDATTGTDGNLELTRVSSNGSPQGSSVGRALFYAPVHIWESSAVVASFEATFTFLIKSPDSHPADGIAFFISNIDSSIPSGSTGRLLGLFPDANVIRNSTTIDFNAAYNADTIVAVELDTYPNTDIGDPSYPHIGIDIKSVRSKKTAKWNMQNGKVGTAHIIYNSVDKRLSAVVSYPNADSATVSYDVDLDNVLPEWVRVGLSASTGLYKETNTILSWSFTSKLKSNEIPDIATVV
Sequence of Alpha-bungarotoxin (Bungarus multicinctus) (P60615 whole entry, looked up): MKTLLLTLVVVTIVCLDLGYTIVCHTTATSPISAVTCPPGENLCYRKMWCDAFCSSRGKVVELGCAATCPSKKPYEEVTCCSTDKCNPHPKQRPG
Sequence of Left-right determination factor 2 (Homo sapiens) (O00292 whole entry, looked up): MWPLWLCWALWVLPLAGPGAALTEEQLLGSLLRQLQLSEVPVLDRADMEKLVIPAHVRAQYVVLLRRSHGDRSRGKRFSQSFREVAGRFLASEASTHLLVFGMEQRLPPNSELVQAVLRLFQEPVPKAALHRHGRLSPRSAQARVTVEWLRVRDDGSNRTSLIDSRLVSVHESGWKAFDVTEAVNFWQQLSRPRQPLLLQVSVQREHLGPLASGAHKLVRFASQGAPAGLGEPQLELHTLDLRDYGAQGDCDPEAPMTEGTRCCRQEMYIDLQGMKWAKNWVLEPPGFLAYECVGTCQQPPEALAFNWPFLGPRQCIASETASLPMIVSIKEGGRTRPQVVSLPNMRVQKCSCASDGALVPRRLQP

As to `COc1ccccc1CN1C(=O)c2ccccc2[C@@H](C(=O)NCc2ccccc2)[C@@H]1c1ccc(CO)cc1`, the composite z-score is 0.841 in assay [1]; 0.0458 in assay [3]; -0.473 in [4]; -0.181 in [5]; -0.124 in assay [6]; -0.374 in [7]. The composite z-score in assay [8] is -0.416; in [9] it was 0.404; in assay [10] it was 1.78; in [11], 0.431; in assay [13], -0.293; in [14] it was -0.0984. Moreover, the composite z-score in assay [15] is 0.544; in assay [16], 1.15; in [17], 1.54; in assay [18], 1.09; in [19] it was -0.353; in assay [20] it was 0.305. In assay [2], this compound returned a z-score of -1.01. In addition, the composite Z-score in [12] was -0.549 (inactive).
With `CCCCCCc1nc(-c2ccc(-c3ccc(Cl)c(Cl)c3)o2)cc2c1[Si](C(C)C)(C(C)C)O[C@H]2c1ccccc1`, the composite z-score was -0.545 in assay [1]; -0.0324 in [3]; -0.365 in assay [4]; 0.077 in assay [5]; -0.264 in assay [6]; 0.0723 in assay [7]. The composite z-score in assay [8] is -0.141; in assay [9] it was -0.741; in assay [10], 0.622; in [11], 0.108; in assay [13], -0.292; in [14], -0.153. For the same compound, the composite z-score is 0.739 in assay [15]; 0.458 in assay [16]; -0.418 in [17]; -0.472 in assay [18]; -0.517 in [19]; -0.131 in assay [20]. For the same compound, the z-score in assay [2] was -0.674. Also, the composite Z-score in [12] is 1.35 (inactive).
As to `O=C1[C@H]2C=C(I)[C@H](C[C@@H]2OCCCCO)[C@@]12CO2`, the composite z-score was -0.417 in [1]; -0.244 in [3]; -0.754 in assay [4]; -0.749 in assay [5]; -0.128 in [6]; 0.133 in assay [7]. For the same compound, the composite z-score in assay [8] was 0.109; in assay [9], 0.452; in assay [10], -0.132; in assay [11], -1.17; in [13], -0.0057; in assay [14] it was -0.061. Besides, the composite z-score in [15] is 0.758; in assay [16], 0.141; in assay [17] it was 0.489; in assay [18] it was 0.579; in assay [19], -0.11; in assay [20], -0.0969. The z-score in [2] is -2.55. Further, the composite Z-score in [12] is 0.32 (inactive).
For the compound `O[C@@H](Cc1ccccc1)[C@@H](/C=C/C1CC1)NCc1cccc(Cl)c1`, the composite z-score was -0.597 in [1]; -1.4 in assay [3]; -0.863 in assay [4]; -0.133 in assay [5]; -0.197 in [6]; -0.206 in assay [7]. Besides, the composite z-score was -0.402 in assay [8]; -0.737 in [9]; -0.801 in assay [10]; -0.0308 in [11]; -0.272 in [13]; -0.146 in assay [14]. Moreover, the composite z-score is -0.397 in assay [15]; -0.266 in assay [16]; -0.273 in [17]; -0.53 in assay [18]; -1.11 in [19]; -0.509 in assay [20]. The same compound had a z-score in [2] of -4.47. In addition, the composite Z-score in assay [12] was -0.515 (inactive).
Regarding `CCCCN1CC=CC23O[C@@H]4C=CCCOC(=O)C4[C@H]2C(=O)N(CCCCCO)[C@@H]3C1=O` (stereo not given in full), the composite z-score in assay [1] is -0.977; in assay [3] it was -0.646; in assay [4], -0.107; in assay [5], -0.589; in assay [6], -0.208; in [7], -0.138. For the same compound, the composite z-score was -0.033 in assay [8]; -0.865 in assay [9]; 0.0086 in assay [10]; 0.438 in [11]; -0.297 in [13]; -0.132 in [14]. Moreover, the composite z-score in assay [15] is 0.861; in assay [16], -0.0221; in [17], -0.327; in assay [18], -0.444; in assay [19] it was -0.882; in assay [20], -0.131. This compound gave a z-score in assay [2] of -0.698. For the same compound, the composite Z-score in [12] is 0.251 (inactive).
Consider `[N-]=[N+]=NCc1ccccc1[C@@H]1OC(c2ccc(OCCCO)cc2)=N[C@]1(CCS(=O)(=O)c1ccccc1)C(=O)N1CCOCC1`, for which the composite z-score was 1.41 in assay [1]; -0.141 in [3]; 1.72 in [4]; 0.443 in [5]; 0.0357 in [6]; 0.0381 in [7]. Also, the composite z-score is 0.113 in assay [8]; 2 in assay [9]; 2.04 in assay [10]; 0.923 in assay [11]; 0.391 in assay [13]; 0.104 in assay [14]. The composite z-score was 0.513 in [15]; 2.62 in assay [16]; 0.254 in assay [17]; 1.3 in assay [18]; -0.213 in [19]; 1.19 in assay [20]. The same compound registered a z-score in assay [2] of -1.82. The composite Z-score in assay [12] is -0.244 (inactive).
Turning to `CCCCCCc1nc(-c2ccc(-c3ccc(Cl)c(Cl)c3)o2)c(C)c2c1[Si](C(C)C)(C(C)C)OC2`, the composite z-score in assay [1] was -0.121; in assay [3], -0.127; in assay [4], 0.18; in assay [5], 0.45; in assay [6], -0.124; in assay [7], -0.123. In addition, the composite z-score is -0.124 in [8]; -0.196 in assay [9]; 0.354 in assay [10]; 0.13 in assay [11]; -0.1 in assay [13]; -0.166 in assay [14]. The composite z-score in [15] is 0.0293; in assay [16] it was 0.645; in assay [17] it was -0.173; in assay [18], 0.1; in assay [19], -1.06; in assay [20] it was 0.999. Further, in [2], the z-score was -1.46. Moreover, in assay [12], the composite Z-score was 0.0001 (inactive).
Consider `[N-]=[N+]=Nc1ccccc1[C@H]1OC(c2ccc(OCCCO)cc2)=N[C@@]1(CCS(=O)(=O)c1ccccc1)C(=O)NCc1ccccc1`, for which the composite z-score amounted to 1.46 in assay [1]; 0.565 in [3]; 0.937 in [4]; 0.338 in [5]; 0.153 in assay [6]; 0.0723 in [7]. Also, the composite z-score is -0.487 in assay [8]; 1.06 in assay [9]; 0.785 in [10]; 0.307 in assay [11]; 0.318 in assay [13]; -0.037 in [14]. Also, the composite z-score was 0.684 in [15]; 2.3 in [16]; 0.403 in [17]; 1.32 in [18]; -0.164 in [19]; 0.94 in [20]. For the same compound, the z-score in assay [2] is -0.242. In addition, the composite Z-score in assay [12] was -0.0549 (inactive).
Regarding `COC(=O)C[C@H]1O[C@@H](CCc2ccccc2)[C@@H](C)[C@@H]1[Si](C)(C)c1ccc(OC)cc1`, the composite z-score is -0.504 in [1]; -0.0374 in assay [3]; -0.606 in assay [4]; 0.125 in [5]; -0.232 in assay [6]; -0.439 in assay [7]. The composite z-score in [8] was -0.266; in assay [9] it was -0.562; in assay [10], -0.763; in assay [11], -0.932; in assay [13], -0.268; in [14], -0.154. For the same compound, the composite z-score in assay [15] is -0.394; in assay [16], -0.308; in assay [17], 0.314; in [18] it was -1.1; in assay [19], 0.323; in assay [20], -0.615. For the same compound, in [2], the z-score was -0.638. The composite Z-score in [12] is 0.611 (inactive).
